Measurements published in PubChem BioAssay AID463173 (ICCB-Longwood Screening Facility, Harvard Medical School, 2010).
About 4,300 (8.3%) of roughly 52,000 compounds were called active. The list comes from a sample in which actives are over-represented; it also holds similar structures and randomly drawn compounds. Unmarked numbers belong to inactive results. No stated cut-off is given here; in the data, active means survival mostly below about 52% (no sharp cut-off); inactive means mostly above about 56%.

system: DeltatarO mutant; test: S. aureus survival, RN4220 and DeltatarO strains – OD600, teichoic acid synthesis inhibitors, primary screen (AID 463173); conditions: S. aureus RN4220 wild type/DeltatarO growth, OD600, 18 h, hits give low values, screened at 18.75 µg/mL (by protocol)

Compound | survival
COc1cccc(C(C(=O)NCc2ccco2)N(C(=O)Cn2nnc3ccccc32)C2CC2)c1OC (centres undefined) | 107%
Cc1c(Cl)cccc1NC(=O)CC(c1ccc(F)cc1)N1Cc2ccccc2C1=O (centres undefined) | 37% (active)
Cc1nc2ccc(NC(=O)C3CC3)cc2c(=O)n1Cc1ccc(F)cc1 | 74%
CCCC(C(=O)NC1CCCC1)N(Cc1ccccc1)C(=O)Cn1nnc(-c2ccc(C)o2)n1 (centres undefined) | 66%
COc1cccc2sc(N3CCN(C(=O)CS(=O)(=O)c4ccc(Cl)cc4)CC3)nc12 | -4% (active)
CCc1ccccc1NC(=O)CN(c1ccccc1OC)S(=O)(=O)c1ccc(C)cc1 | 36% (active)
CN1C(=O)C2(c3ccccc31)N(c1ccccc1)C(=O)CS2(=O)=O (centres undefined) | 91%
Cc1c(Cl)cccc1NS(=O)(=O)c1ccc2[nH]cc(C(=O)NC3CCCC3)c(=O)c2c1 | 7% (active)
O=C(NCc1ccc2c(c1)CCN2C(=O)c1ccncc1)c1ccccc1F | 117%
Cc1ccc(NC(=O)C(=O)c2cc(C)n(-c3ccc(F)cc3)c2C)cc1C | 89%
COC(=O)c1ccc(NC(=O)CC2C(=O)N(c3ccc(Cl)cc3)C(=O)N2Cc2cccs2)cc1 (centres undefined) | 102%
Clc1ccc(OCc2nc3ccccc3n2Cc2ccccc2)c(Cl)c1 | 14% (active)
CSc1cccc(NC(=O)Nc2ccccc2OCc2cc(=O)n3cc(C)ccc3n2)c1 | 102%
CCOC(=O)c1[nH]c2ccccc2c1NC(=O)c1ccccc1OC | 51% (active)
Cc1cccc(-c2nc3c4ccccc4nc(NCc4ccc(F)cc4)n3n2)c1 | 84%
COc1cccc(-c2nc(S(=O)(=O)c3ccccc3)c(N3CCCCC3)o2)c1 | 61%
COc1ccccc1C(=O)Nc1c(C(=O)N2CCN(c3ccc(F)cc3)CC2)oc2ccccc12 | 0% (active)
CCOC(=O)c1cc2oc(C)cc2n1CC(=O)NC1CC1 | 86%
Cc1ccc(NC(=O)C(Cc2ccccc2)NS(=O)(=O)c2cccc3nsnc23)c(C)c1 (centres undefined) | 125%
CC(C)c1ccc(NC(=O)CS(=O)(=O)c2cccc3nsnc23)cc1 | 78%
COCCNC(=O)CSc1nc(-c2ccc(C)cc2)[nH]c1-c1ccc(OC)cc1 | 84%
COc1ccc(NC(=O)Nc2cn(CC(C)C)c(=O)c3ccccc23)c(OC)c1 | 91%
CCOC(=O)c1cnn(Cc2ccccc2)c1N | 79%
CCn1c(=O)cc(SCC(=O)NCCc2ccc(Cl)cc2)c2ccccc21 | 76%

Compound | survival
Cc1ccc(NC(=O)Nc2csc3c2CCCC3)c(C)c1 | 63%
O=C(Nc1ccc(OC(F)(F)F)cc1)C(NS(=O)(=O)c1cccc2nsnc12)c1ccccc1 (centres undefined) | 56%
O=c1c2cc3c(cc2nc2sc(Nc4cccc([N+](=O)[O-])c4)nn12)OCO3 | 123%
COc1cccc(CSc2nc3n(n2)C(c2cccnc2)C(C(=O)Nc2ccccc2C)=C(C)N3)c1 (centres undefined) | 74%
COc1cc(NC(=O)CCc2c(C)nc3nc(-c4cc(OC)cc(OC)c4)nn3c2C)cc(OC)c1 | 83%
O=C(NCc1cccnc1)c1nn(-c2ccc(F)cc2)nc1CO | 111%
Cc1ccc(NC(=O)Cn2c(=O)ccc3cc(S(=O)(=O)N4CCCC4)ccc32)cc1N(C)C | 32% (active)
CC(C)c1cc(-c2nc(-c3ccc(Br)cc3)no2)n[nH]1 | 95%
CCOc1ccc(NC(=O)c2cc(S(=O)(=O)N3CCCCCC3)cn2C)cc1 | 120%
O=C(Cn1c(C(=O)NCC2CCCO2)cc2sccc21)c1ccccc1 (centres undefined) | 103%
O=C(CCSCc1ccccc1Cl)NCCc1ccccc1 | 71%
COc1ccc2nc(NC(=O)c3cc(=O)c4cc(C)cc(C)c4o3)sc2c1 | 69%
O=C(CSc1nc2c([nH]c3ccccc32)c(=O)n1-c1ccccc1)Nc1ccccc1F | 96%
CCOC(=O)C1(C)C=C(Nc2ccc(C)cc2)C(=O)N1c1ccccc1 (centres undefined) | 50%
CSc1ccc(NC(=O)C2CCN(c3ncccn3)CC2)cc1 | 110%
COc1cccc(CNC(=O)Cn2c(=O)cc(C(F)(F)F)c3c(C)nn(C)c32)c1OC | 90%
CCOc1ccc(NC(=O)CSc2nc(-c3ccc(OC)cc3)nc3c2Cc2c(CO)cnc(C)c2O3)cc1 | 79%
COc1ccc(NC(=O)c2cc(S(=O)(=O)N3CCCCCC3)cn2C)c(OC)c1 | 80%
Cc1ccccc1CSc1ncc(Cl)c(C(=O)Nc2nc3ccc(F)cc3s2)n1 | 100%
Cc1ccnc(NS(=O)(=O)c2ccc(NC(=O)c3cc(=O)c4ccc(C)c(C)c4o3)cc2)n1 | 78%
Cc1ccc2nc(/C(C#N)=C/c3ccc(-c4ccc(F)cc4F)o3)[nH]c2c1 | 11% (active)
CCc1ccc(NC(=O)Cn2c(=O)n(CCCC(=O)NCc3ccc4c(c3)OCO4)c(=O)c3ccccc32)cc1 | 93% (active)
COc1ccccc1Nc1nn2c(=O)c3ccc(C(=O)N4CCCCC4)cc3nc2s1 | 71%
O=C(O)C(=Cc1ccc(-c2cccc(C(F)(F)F)c2)o1)C(=O)O | 65%

Compound | survival
Cc1ccc(Cl)cc1NC(=O)CSC1=Nc2ccccc2C2=NC(Cc3ccccc3)C(=O)N12 (centres undefined) | 71%
O=C(c1ccc2c(Cl)c3c(nc2c1)CCCC3)N1CCN(c2cccc(Cl)c2)CC1 | 65%
O=C(c1ccccc1)N(Cc1ccco1)Cc1cccs1 | 41% (active)
Cc1ccc(C)c(NC(=O)CCCn2nc(C)c3sc4ccccc4c3c2=O)c1 | 85%
CC(=O)Nc1ccccc1OCc1cc(=O)n2c3c(sc2n1)CCCC3 | 120%
Cc1cccc(C(=O)Nc2ccccc2OCc2cc(=O)n3cc(C)ccc3n2)c1 | 60%
CC1CCN(S(=O)(=O)c2ccc3c(c2)N(CC(=O)NCCc2ccc(Cl)cc2)C(=O)CO3)CC1 | 87%
CCC1CCCCN1CC(=O)Nc1cc(C)c2c(=O)oc3ccccc3c2n1 (centres undefined) | 98%
COc1ccc(NC(=O)c2c(C)oc3ccc(O)c(CN4CCCC(C)C4)c23)cc1 (centres undefined) | 87%
COc1cc(NC(=O)CCc2c(C)nc3c4c(C)cc(C)nc4nn3c2C)cc(OC)c1 | 74%
CC(=O)c1ccc(NS(=O)(=O)c2ccc(Br)s2)cc1 | 47% (active)
COc1cccc(OCc2nc3ccccc3n2C)c1 | 57%
COc1cccc(NC(=O)CSc2nc(C)c(Cc3ccccc3)c(=O)[nH]2)c1 | 58%
CN(Cc1ccccc1)S(=O)(=O)c1nnc(NC(=O)c2ccccc2)s1 | 26% (active)
Cc1cc(C)c(NC(=O)Nc2ccc3snnc3c2)c(C)c1 | 118%
COC(=O)CC1Oc2ccc(Cl)cc2-n2cc(-c3ccc(C)cc3)nc21 (centres undefined) | 80%
COc1ccc(N2CCN(C(=O)Cc3noc4ccc(C)cc34)CC2)cc1 | 42% (active)
O=C(c1ccccc1)n1nc(-c2ccco2)nc1NCc1ccccc1Cl | 103%
Cc1ccc2nc(N3CCN(c4cccc(Cl)c4)CC3)c(-n3nc(C)cc3C)nc2c1 | 0% (active)
CCOC(=O)c1c(S(=O)(=O)N2CCCC(C(=O)NCc3cccc(OC)c3)C2)c(C)n(C)c1C (centres undefined) | 117%
Cc1cccc2cc(CN(C(=O)c3ccco3)C3CCCC3)c(=O)[nH]c12 | 51%
Fc1ccc(CNc2nc(-c3ccc(Cl)cc3)cc(C(F)(F)F)n2)cc1 | 12% (active)
O=C(Nc1ccc2nc(SCCOc3ccccc3)sc2c1)c1ccco1 | 99%
O=C(CN1C(=O)CCc2cc(S(=O)(=O)N3CCCCC3)ccc21)NCc1ccc(Cl)cc1 | 78%

Compound | survival
CN(C)c1ccc(C(CNC(=O)Cc2ccc(Cl)cc2)N2CCOCC2)cc1 (centres undefined) | 63%
O=C(NCCc1ccccc1)c1ccc2c(c1)N(Cc1ccc(F)cc1)C(=O)c1ccccc1S2 | 99%
Cc1ccccc1Nc1c(-c2ccc(Cl)s2)nc2cccc(C)n12 | 99%
CCOC(=O)C1CCN(c2nc3c(S(=O)(=O)c4ccccc4)nnn3c3ccc(Cl)cc23)CC1 | 112%
COc1ccc(NC(=O)c2sc3nc(C(F)(F)F)cc(C)c3c2N)cc1OC | 140%
COC(=O)c1cc2oc(C)cc2n1Cc1ccc(Cl)cc1 | 73%
CC(C)Oc1ccc(C2CC(=O)N(C)C2=O)cc1 (centres undefined) | 82%
CCOC(=O)Cn1c(=O)n(-c2ccccc2OC)c2nc(-c3cccc(F)c3)nc(C(N)=O)c21 | 64%
Cc1cc(Cl)ccc1OCC(=O)N(Cc1sccc1C)C1CCS(=O)(=O)C1 (centres undefined) | 74%
Cc1ccc2nc(-c3ccc(NC(=O)COc4ccc(Br)cc4Br)cc3)sc2c1 | 104%
O=C(Nc1ccccc1Cl)c1sc2cccc(Cl)c2c1Cl | 63%
Cc1ccc(C)c(NC(=O)Cn2c(SCC(=O)NCc3ccccc3)nc3ccccc32)c1 | 101%
Cc1ccc(OCC(=O)Nc2cccc3ccc(C)nc23)c(C)c1 | 62%
Cn1cc(-c2cc3n(n2)CCC(=O)N3CCCC(=O)NCc2ccc(Cl)cc2)c2ccccc21 | 122%
CCOC(=O)c1ccc(Nc2nc3nonc3nc2NCc2ccco2)cc1 | 5% (active)
COc1ccc(CNC(=O)Cn2c(=O)cc(-c3ccccc3)c3c(C)nn(C)c32)cc1 | 67%
COc1ccc(-c2nnc(SCC(=O)N(C)C3CCCCC3)o2)cc1OC | 86%
CCOC(=O)CSc1nc2c(sc3ccccc32)c(=O)n1CCc1ccccc1 | 60%
CC1C(=O)CC(c2ccco2)NC1c1ccco1 (centres undefined) | 56%
COc1ccc(C)cc1-n1c(-c2ccc(C)cc2)cc2c1CC(C)(C)CC2=O | 114%
Cc1ccc(NC(=O)CCCn2c3ccccc3c(=O)c3cc(C)ccc32)c(Br)c1 | 38% (active)
CCCOc1cccc(C(=O)Nc2cccc(NC(=O)c3ccc(Cl)cc3Cl)c2)c1 | 88%
